Laboratory results as given in PubChem BioAssay (Tox21).
“And” between values parts separate entries of the source, which are not always exact repeats. Equal values may be shown once. A number with no mark means an inactive call. A call without a number means that no potency is given here. The source made the active and inactive calls. Unless noted, the call rests on the fitted dose curve; in most records, active means well fitted curve in the direction sought with a large enough effect in the repeat runs; inconclusive means weak or mixed curves; inactive means no such curve, though single readings can be large; an effect the other way counts as inactive or inconclusive.

Experiments:
[1] = qHTS assay to identify small molecule antagonists of the glucocorticoid receptor (GR) signaling pathway - cell viability counter screen (AID 720693); further: nearly all actives have a fitted effect of over 55% in size; further: potency means the concentration at half of the fitted maximal effect
[2] = qHTS assay for identifying genotoxic compounds that show differential cytotoxicity against isogenic chicken DT40 cell lines with known DNA damage response pathways - wild type cell line (AID 743012); further: nearly all actives have a fitted effect of over 60% in size; further: potency means the concentration at half of the fitted maximal effect
How it was run: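 First, wild type DT40 cells were plated at 300 per well and equilibrated about 0.5 h at 37 C/5% CO2. Next, compounds in DMSO were added and exposure lasted 40 h. Finally, CellTiter-Glo was added for 30 min at room temperature and luminescence recorded.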

[3] = qHTS assay for identifying genotoxic compounds that show differential cytotoxicity against isogenic chicken DT40 cell lines with known DNA damage response pathways - Rev3 mutant cell line (AID 743014); further: nearly all actives have a fitted effect of over 55% in size; further: potency means the concentration at half of the fitted maximal effect
[4] = qHTS assay for identifying genotoxic compounds that show differential cytotoxicity against isogenic chicken DT40 cell lines with known DNA damage response pathways - Rad54/Ku70 mutant cell line (AID 743015); further: nearly all actives have a fitted effect of over 60% in size; further: potency means the concentration at half of the fitted maximal effect
[5] = qHTS assay to identify small molecule antagonists of the androgen receptor (AR) signaling pathway using the MDA cell line - cell viability counter screen (AID 743041; further: nearly all actives have a fitted effect of over 45% in size; further: potency means the concentration at half of the fitted maximal effect)
How it was run: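 MDA-kb2 AR-luc cells (MMTV-luciferase, AR/GR responsive) treated with compounds plus R1881 agonist for 16 h at 37C. CellTiter-Fluor added at 15.5 h; fluorescence read after 30 min in the same wells.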

[6] = qHTS assay to identify small molecule antagonists of the thyroid receptor (TR) signaling pathway (AID 743065); further: nearly all actives have a fitted effect of over 55% in size; further: potency means the concentration at half of the fitted maximal effect
How it was run: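 GH3.TRE-Luc rat pituitary cells (two TREs driving luciferase) were dosed with compound, then stimulated with 1 nM T3 (final) for 23.5 h at 37 C. ONE-Glo luminescence was the read-out, with CellTiter-Fluor fluorescence as the cytotoxicity counter-screen.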

[7] = system: thyroid hormone receptor (rat, GH3 cells); assay: qHTS assay to identify small molecule agonists of the thyroid receptor (TR) signaling pathway (AID 743066; calls by dose curve)
[8] = qHTS assay to identify small molecule antagonists of the estrogen receptor alpha (ER-alpha) signaling pathway - cell viability counter screen (AID 743074; calls by dose curve;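 further: HEK293 cells carrying ER-alpha-UAS-bla reporter stimulated with 17beta-estradiol; nearly all actives have a fitted effect of over 45% in size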; further: potency means the concentration at half of the fitted maximal effect)
[9] = biological target: Estrogen receptor (Homo sapiens) (UniProt P03372); assay: qHTS assay to identify small molecule agonists of the estrogen receptor alpha (ER-alpha) signaling pathway (AID 743075; calls by dose curve); conditions: HEK293 ER-alpha-UAS-bla, beta-lactamase FRET ratio, 18 h; activation: at 70.1 µM (top of the series)
Estrogen receptor (Homo sapiens), sequence (P03372 whole entry, looked up): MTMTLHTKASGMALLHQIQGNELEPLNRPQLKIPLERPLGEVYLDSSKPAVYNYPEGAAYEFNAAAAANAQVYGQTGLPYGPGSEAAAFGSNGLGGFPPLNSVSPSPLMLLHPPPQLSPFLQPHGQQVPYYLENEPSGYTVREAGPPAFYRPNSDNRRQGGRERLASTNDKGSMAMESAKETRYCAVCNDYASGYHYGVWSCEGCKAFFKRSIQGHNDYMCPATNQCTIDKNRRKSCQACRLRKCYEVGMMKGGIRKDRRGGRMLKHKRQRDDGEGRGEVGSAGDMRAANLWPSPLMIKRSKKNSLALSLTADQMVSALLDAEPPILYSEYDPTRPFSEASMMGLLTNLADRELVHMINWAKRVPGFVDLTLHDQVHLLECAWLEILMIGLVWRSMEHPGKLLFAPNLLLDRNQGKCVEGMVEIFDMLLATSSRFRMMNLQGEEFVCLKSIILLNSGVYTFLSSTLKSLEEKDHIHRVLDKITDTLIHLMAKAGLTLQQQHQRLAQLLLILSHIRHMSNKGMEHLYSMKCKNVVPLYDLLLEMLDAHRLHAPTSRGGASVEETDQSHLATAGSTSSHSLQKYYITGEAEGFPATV

[10] = qHTS assay to identify small molecule antagonists of the estrogen receptor alpha (ER-alpha) signaling pathway using the BG1 cell line (AID 743080; calls by dose curve;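 further: BG1 cells stimulated with 17beta-estradiol alongside compound; nearly all actives have a fitted effect of over 25% in size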; further: potency means the concentration at half of the fitted maximal effect)
How it was run: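 After 5 days in phenol-red-free 10% charcoal-stripped FBS medium, BG1-Luc-4E2 cells were seeded, left 24 h at 37 C, co-treated with compounds and 17beta-estradiol for 21.5 h, then assayed for viability and luciferase.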

[11] = qHTS assay to identify small molecule antagonists of the estrogen receptor alpha (ER-alpha) signaling pathway using the BG1 cell line - cell viability counter screen (AID 743081);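 further: compound given together with 17beta-estradiol as the ER stimulus; nearly all actives have a fitted effect of over 45% in size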
Aromatase (Homo sapiens) = Aromatase (Homo sapiens) (UniProt P11511); assay: qHTS assay to identify aromatase inhibitors (AID 743083); further: nearly all actives have a fitted effect of over 55% in size; further: potency means the concentration at half of the fitted maximal effect
Aromatase (Homo sapiens), sequence (P11511 whole entry, looked up): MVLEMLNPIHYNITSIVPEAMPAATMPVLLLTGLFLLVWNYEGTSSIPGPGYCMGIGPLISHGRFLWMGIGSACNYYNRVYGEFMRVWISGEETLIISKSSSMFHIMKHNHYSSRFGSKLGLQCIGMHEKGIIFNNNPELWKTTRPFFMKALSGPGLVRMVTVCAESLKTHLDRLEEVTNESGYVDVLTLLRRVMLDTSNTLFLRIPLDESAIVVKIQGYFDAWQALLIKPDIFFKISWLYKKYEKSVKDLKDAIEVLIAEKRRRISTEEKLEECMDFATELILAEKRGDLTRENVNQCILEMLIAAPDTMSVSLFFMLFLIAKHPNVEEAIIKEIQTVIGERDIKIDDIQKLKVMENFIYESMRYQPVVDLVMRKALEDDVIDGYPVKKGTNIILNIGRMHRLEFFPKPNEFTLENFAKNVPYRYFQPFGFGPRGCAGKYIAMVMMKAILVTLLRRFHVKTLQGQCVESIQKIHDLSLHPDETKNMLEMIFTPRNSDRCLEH

[12] = qHTS assay to identify small molecule antagonists of the thyroid receptor (TR) signaling pathway - cell viability counter screen (AID 743064); further: nearly all actives have a fitted effect of over 50% in size; further: potency means the concentration at half of the fitted maximal effect
How it was run: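 GH3.TRE-Luc cells, 4 h pre-plating; cpd + T3 1 nM final; 37 °C 23.5 h; CellTiter-Fluor 30 min; fluorescence read.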

[13] = biological target: Estrogen receptor (Homo sapiens) (UniProt P03372); assay: qHTS assay to identify small molecule agonists of the estrogen receptor alpha (ER-alpha) signaling pathway using the BG1 cell line (AID 743079); conditions: BG1Luc4E2 cells, ERE-luciferase agonist, 22 h; further: nearly all actives have a fitted effect of over 20% in size
[14] = biological target: Estrogen receptor (Homo sapiens) (UniProt P03372); assay: qHTS assay to identify small molecule antagonists of the estrogen receptor alpha (ER-alpha) signaling pathway (AID 743069; active means well fitted curve in the direction sought with a large enough effect in the signal ratio in the repeat runs, not every such curve was filed as active; inconclusive means weak or mixed curves, or effect the other way; inactive means no such curve, though single readings can be large or run the other way; the % refers to the signal ratio; further: potency means the concentration at half of the fitted maximal effect)
How it was run: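 HEK293 ER-alpha-UAS-bla GripTite cells, held overnight in 2% charcoal-stripped FBS, 5,000 cells/well, preincubated 4 h, then compound plus 17beta-estradiol for 18 h at 37C. Beta-lactamase read by LiveBLAzer B/G FRET substrate, 2 h at room temperature.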

[15] = biological target: Androgen receptor (Homo sapiens) (UniProt P10275); assay: qHTS assay to identify small molecule antagonists of the androgen receptor (AR) signaling pathway (AID 743035; active means well fitted inhibition curve with a large enough effect in the signal ratio in the repeat runs, not every such curve was filed as active; inconclusive means weak or mixed curves, or effect the other way; inactive means no such curve, though single readings can be large or run the other way; the % refers to the signal ratio; further: potency means the concentration at half of the fitted maximal effect)
Androgen receptor (Homo sapiens), sequence (P10275 whole entry, looked up): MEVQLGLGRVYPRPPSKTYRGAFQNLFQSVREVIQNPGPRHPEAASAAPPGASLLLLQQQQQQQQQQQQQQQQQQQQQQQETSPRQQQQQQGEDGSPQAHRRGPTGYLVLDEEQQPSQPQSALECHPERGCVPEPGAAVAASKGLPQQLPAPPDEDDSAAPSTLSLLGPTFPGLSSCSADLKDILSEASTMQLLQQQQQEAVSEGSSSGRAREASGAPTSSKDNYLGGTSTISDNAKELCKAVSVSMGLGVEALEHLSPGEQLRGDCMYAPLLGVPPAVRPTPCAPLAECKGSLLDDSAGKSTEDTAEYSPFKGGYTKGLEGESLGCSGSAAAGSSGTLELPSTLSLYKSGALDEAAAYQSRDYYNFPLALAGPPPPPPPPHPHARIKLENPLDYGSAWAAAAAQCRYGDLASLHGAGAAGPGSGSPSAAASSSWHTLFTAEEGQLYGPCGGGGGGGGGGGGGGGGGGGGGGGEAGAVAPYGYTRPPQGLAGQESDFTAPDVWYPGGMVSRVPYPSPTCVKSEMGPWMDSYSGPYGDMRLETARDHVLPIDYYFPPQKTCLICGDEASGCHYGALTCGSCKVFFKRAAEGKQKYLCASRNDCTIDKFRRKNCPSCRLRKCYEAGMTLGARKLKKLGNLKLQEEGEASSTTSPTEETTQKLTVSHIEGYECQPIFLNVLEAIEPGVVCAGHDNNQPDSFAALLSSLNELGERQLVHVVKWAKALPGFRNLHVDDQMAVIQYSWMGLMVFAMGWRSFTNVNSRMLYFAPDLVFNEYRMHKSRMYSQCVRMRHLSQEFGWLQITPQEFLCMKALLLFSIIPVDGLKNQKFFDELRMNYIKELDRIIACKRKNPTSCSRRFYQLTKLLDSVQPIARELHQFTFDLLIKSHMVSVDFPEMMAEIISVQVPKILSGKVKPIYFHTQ
How it was run: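 Beta-lactamase FRET read (2 h RT incubation with LiveBLAzer B/G) following 16 h of compound plus R1881 treatment of AR-UAS-bla HEK293 cells, which had been pre-incubated 4 h at 37C.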

[16] = biological target: Androgen receptor (Homo sapiens) (UniProt P10275); assay: qHTS assay to identify small molecule antagonists of the androgen receptor (AR) signaling pathway using the MDA cell line (AID 743042; further: nearly all actives have a fitted effect of over 55% in size; further: potency means the concentration at half of the fitted maximal effect)
How it was run: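 MDA-kb2 breast carcinoma cells carrying MMTV-luciferase (AR/GR responsive) were co-treated with compounds and the agonist R1881 for 16 h at 37C. Inhibition read as ONE-Glo luminescence; CellTiter-Fluor fluorescence measured in parallel for cytotoxicity.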

[17] = biological target: Androgen receptor (Homo sapiens) (UniProt P10275); assay: qHTS assay to identify small molecule agonists of the androgen receptor (AR) signaling pathway (AID 743036; active means well fitted activation curve with a large enough effect in the signal ratio in the repeat runs, with a control signal flat, not every such curve was filed as active; inconclusive means weak or mixed curves, or effect the other way; inactive means no such curve, though single readings can be large or run the other way; the % refers to the signal ratio)
How it was run: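 AR-bla HEK293 cells, 2,000/well; 4 h preincubation 37C/5% CO2; compound (DMSO) 16 h at 37C; LiveBLAzer B/G FRET substrate 2 h RT; fluorescence intensity read-out.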

Structure (SMILES) | Potency [1] | Potency [2] | Potency [3] | Potency [4] | Potency [5] | Potency [6] | Potency [7] | Potency [8] | Potency [9] | Potency [10] | Potency [11] | Potency (Aromatase (Homo sapiens)) | Potency [12] | activation ([13]; at 95 µM (top of the series)) [%] | activation ([13]; at 70.3 µM (top of the series)) [%] | Potency [14] | Potency [15] | Potency [16] | activation ([13]; at 32.5 µM (top of the series)) [%] | Potency [17]
Cc1c(C)c2c(c(C)c1O)CCC(C)(COc1ccc(CC3SC(=O)NC3=O)cc1)O2 (centres undefined) | inactive | 10.6 µM (active) and 17.2 µM (active) | 26.6 µM (active) and 15.4 µM (active) | 10.6 µM (active) and 24.3 µM (active) | inactive | 13.3 µM (active) and 24.3 µM (active) | inactive | inactive | inactive | 23.7 µM (active) | inactive | 29.8 µM (active) and 61.1 µM (active) |  |  |  |  |  |  |  | 
NNc1nc(-c2ccccc2)cs1 | inactive | inactive | inactive | inactive | inactive | 14.1 µM (active) | inactive | inactive | inactive | inactive |  | inactive | 31.5 µM (active) | 7.73 |  |  |  |  |  | 
Fc1ccc(C(c2ccc(F)cc2)N2CCN(C/C=C/c3ccccc3)CC2)cc1 | inactive | 10.6 µM (active) | 13.3 µM (active) | 11.9 µM (active) | inactive |  |  | inactive | inactive | inactive | inactive | inactive |  |  | -22.9 |  |  |  |  | 
CCCC/C=C/CCCCO | inactive | inactive | inactive | inactive | inactive | inactive | inactive | inactive | inactive | inactive |  | inactive | inactive |  |  | inactive |  |  |  | 
CCCCCCCC/C=C/CCCCCCCC1=NCCN1CCO | 49 µM (active) | 12.2 µM (active) | 13.7 µM (active) | 13.7 µM (active) | inactive | 21.7 µM (active) | inactive |  |  |  |  | 48.6 µM (active) | 21.7 µM (active) |  |  |  | 49 µM (active) | inactive |  | 
Cc1cc(O)c(C(C)(C)C)cc1C(C)(C)C | 43.6 µM (active) | 10.9 µM (active) | 6.86 µM (active) | 13.7 µM (active) | 43.3 µM (active) | 21.7 µM (active) | inactive | 17.4 µM (active) |  |  | inactive | 54.5 µM (active) | 24.3 µM (active) |  |  |  |  | 54.5 µM (active) |  | 
CCCCCCCCCCCCCCCC[N+](C)(C)CCN(Cc1ccc(OC)cc1)c1ncccn1 | inactive | 1.6 µM (active) | 2.02 µM (active) | 2.27 µM (active) |  |  |  |  | inactive |  | inactive | 12.7 µM (active) | 11.4 µM (active) |  |  | inactive |  |  | -16.9 | 
O=C(OCC1CO1)C1CCCCC1C(=O)OCC1CO1 (centres undefined) | inactive | 8.64 µM (active) | 0.77 µM (active) | 9.7 µM (active) | inactive | 27.3 µM (active) | inactive | inactive |  |  |  |  | 54.5 µM (active) |  |  |  |  | inactive |  | 
Cc1ccc(-n2nc(C(C)(C)C)cc2NC(=O)Nc2ccc(OCCN3CCOCC3)c3ccccc23)cc1 | inactive | 18.8 µM (active) | 26.6 µM (active) | 26.6 µM (active) |  |  | inactive | inactive | inactive | inactive | inactive | inactive | inactive |  |  | 13.4 µM [inconclusive] (active) |  |  |  | 
O=C1c2c(O)ccc(Nc3ccc(CCO)cc3)c2C(=O)c2c([N+](=O)[O-])ccc(O)c21 | inactive | 61.1 µM (active) | 61.1 µM (active) | 27.3 µM (active) |  |  | inactive | inactive | inactive | inactive |  |  | 61.1 µM (active) |  | -6.57 |  |  |  |  | inactive
On1ccccc1=S | inactive | 0.215 µM (active) | 0.215 µM (active) | 0.215 µM (active) | 0.959 µM (active) | 0.855 µM (active) |  |  |  |  | inactive | 0.382 µM (active) | 1.52 µM (active) |  |  |  |  |  |  | 
